Only some compounds are listed: those with a hit (about 3.1% of all), similar ones and a draw of the others.
dFosB act-1: activators of delta FosB homodimer, primary screen, biochemical, fluorescence polarization, TAMRA-CDK5 oligo, single point | Protein FosB (Mus musculus), P13346 | purified delta FosB; percent of positive-control signal above neutral wells | activation, % at 25 µM | 0.99% of 340,000 active;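 active = mean activation above about 17%, with every replicate also reaching it, limit read from the data, passing the limit was not always enough; inconclusive = only one of the two conditions met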
RAD52 anneal inh: RAD52 DNA annealing inhibitors, primary screen, biochemical, FRET, single point, set 2 | DNA repair protein RAD52 homolog (Homo sapiens), P43351 | recombinant RAD52 DNA annealing, FRET fluorescence | inhibition, % at 18.7 µM | 0.46% of 360,000 active;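 active = every replicate showing at least 50% inhibition; inconclusive = mean inhibition at least 50% but not in every replicate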
MLL AF4-AF9 inh: inhibitors of AF4 peptide binding to AF9, primary screen, biochemical, AlphaScreen, biotin-AF4 peptide, FLAG-AF9, single point; Protein AF-9 (Homo sapiens), P42568; inhibition, % at 10 µM; 0.47% of 350,000 active; AID 651704, 2012;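 active = every replicate reaching a set inhibition limit, whatever the replicate mean, cut at about 25% in these data; inconclusive = mean inhibition reaches that limit but some replicates miss it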;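 also: 0% = plate neutral control median and 100% = total signal loss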
RAD54 inh: inhibitors of human RAD54 branch migration, primary screen, biochemical, fluorescence, single point | RAD54 Holliday junction branch migration, FAM/BHQ fluorescence | inhibition, % at 10.4 µM | 0.14% of 360,000 active;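 active = mean normalized replicate activity at least 40 and at least half of replicates scoring 40 or more; inconclusive = only one of the two criteria met; inactive = mean below 40 and under half of replicates reaching 40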;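 also: 0% = median of neutral control wells and 100% = median of positive control wells; inhibitors cause a drop in the FAM fluorescence signal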
Target sequence (Q92698 whole entry, looked up): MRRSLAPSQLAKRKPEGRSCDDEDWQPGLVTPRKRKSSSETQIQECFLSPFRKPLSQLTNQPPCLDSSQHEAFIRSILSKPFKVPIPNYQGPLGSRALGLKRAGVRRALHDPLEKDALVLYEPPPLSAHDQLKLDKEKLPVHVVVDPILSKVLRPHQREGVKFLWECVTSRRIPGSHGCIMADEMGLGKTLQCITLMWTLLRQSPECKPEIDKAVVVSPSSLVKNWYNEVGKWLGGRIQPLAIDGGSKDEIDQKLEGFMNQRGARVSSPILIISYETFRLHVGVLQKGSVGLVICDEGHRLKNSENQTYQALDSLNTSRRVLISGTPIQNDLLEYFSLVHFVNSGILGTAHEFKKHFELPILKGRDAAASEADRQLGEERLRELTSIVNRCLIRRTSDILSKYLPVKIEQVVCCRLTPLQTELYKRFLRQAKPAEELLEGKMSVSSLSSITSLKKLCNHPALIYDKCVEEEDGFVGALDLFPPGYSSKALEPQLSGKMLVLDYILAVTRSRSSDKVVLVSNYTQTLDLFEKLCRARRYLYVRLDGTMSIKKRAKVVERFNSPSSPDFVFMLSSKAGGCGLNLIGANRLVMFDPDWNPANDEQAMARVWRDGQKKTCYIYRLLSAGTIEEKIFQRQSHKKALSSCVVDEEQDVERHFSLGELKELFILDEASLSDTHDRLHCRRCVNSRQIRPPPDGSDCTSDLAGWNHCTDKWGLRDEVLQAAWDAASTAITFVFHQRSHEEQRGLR
DENV2 CPE: inhibitors of DENV2 cytopathic effect, primary screen, cell-based, plate reader, single concentration; DENV2-infected cells, cytopathic effect rescue; CPE inhibition, % at 9.99 µM; 1.7% of 350,000 active; AID 651640, 2012; in the data active = CPE inhibition above about 20%, passing the limit was not always enough; inconclusive = no clear call, values can overlap the other calls; tested in BHK-21 cells;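 also: 0% = median of neutral control wells and 100% = median of positive control wells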
GSIS activator: GLuc luminescence reporter in INS-1E cells, primary screen for activators of glucose-dependent secretion of insulin. INS-1E GLuc reporter insulin secretion, 2-3 h. activation, % at 16.6 µM. 0.61% of 370,000 active. AID 743287, 2014;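 active = lowest replicate activation of at least 40%, so every replicate reaches that level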;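 also: 0% = median of neutral control wells and 100% = median of IBMX positive control wells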
dFosB act-2: activators of mouse delta FosB DNA binding, confirmation, biochemical, fluorescence polarization, TAMRA-CDK5 oligo, cherry-picked samples | activation, % at 24.9 µM | purified delta FosB; normalised: neutral wells 0, positive control 100 | shares compounds with dFosB act-1 | 2,400 tested, under 10 active;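 active = highest replicate activation at or above 34% and every replicate reaching that threshold; inconclusive = meets only one of the two criteria; inactive = meets neither criterion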;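 also: higher polarization means more probe DNA bound by delta FosB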
Active calls of the source: *; ? = inconclusive; nt = no result given.

SMILES	dFosB act-1	RAD52 anneal inh	MLL AF4-AF9 inh	RAD54 inh	DENV2 CPE	GSIS activator	dFosB act-2
COc1ccc(-c2ccc(=O)n(CC(=O)Nc3ccc4c(c3)OCCO4)n2)cc1	22*	-15	0	-1	-4	1	-3
O=C(NCc1ccccc1Cl)c1ccc(NC2=NC3CS(=O)(=O)CC3S2)cc1 (stereo not drawn)	29*	-9	6	11	11	nt	4
COc1ccc(-c2cc(=O)oc3c(C)c(OCC(=O)Nc4cccnc4)ccc23)cc1	41*	-16	-2	0	-7	12	-6
C[C@H](CO)N1C[C@H](C)[C@H](CN(C)S(=O)(=O)c2ccccc2)OCCCC[C@H](C)Oc2ccc(NS(=O)(=O)c3ccc(F)cc3)cc2C1=O	nt	-37	-12	-3	-4	-14	nt
CN1CCN(C(=O)C[C@H]2CC[C@H]3[C@@H](COC[C@H](O)CN3C(=O)c3ccccc3F)O2)CC1	nt	nt	nt	5	-4	7	nt
CC(C)NC(=O)Nc1ccc2c(c1)C(=O)N([C@H](C)CO)C[C@@H](C)[C@H](CN(C)Cc1ccc(C(F)(F)F)cc1)OCCCC[C@H](C)O2	nt	16	4	3	2	-23	nt
CCC(=O)Nc1ccc2c(c1)C(=O)N(C)C[C@@H](OC)[C@H](C)CN(C(=O)COC)[C@H](C)CO2	nt	-22	0	-6	-4	24	nt
COc1cc(C(=O)OCC(=O)NCc2ccccc2)cc(NC(=O)c2ccco2)c1OC	26*	nt	nt	5	nt	nt	2
Cc1c(C)c2ccc(OCC(=O)Nc3cccnc3)c(C)c2oc1=O	-12	-3	3	-5	-6	6	nt
CCOC(=O)N1CCN(C2=C(NS(=O)(=O)c3ccc(C)cc3)C(=O)c3ccccc3C2=O)CC1	-9	-25	1	3	-2	11	nt
CC(/C=N/NC(=O)c1ccc(Cn2cc([N+](=O)[O-])cn2)o1)=C\c1ccccc1	28*	-27	3	6	5	-1	4
Cc1cc(C(=O)Nc2cccc3c2O[C@@H](CN(C)Cc2ccc4c(c2)OCO4)[C@H](C)CN([C@H](C)CO)C3=O)n(C)n1	nt	5	5	4	-5	13	nt
COc1cccc(-c2ccc3c(c2)[C@H]2[C@H](CCN2S(=O)(=O)c2ccccc2C)[C@H](CO)N3C)c1	nt	19	?	3	-1	19	nt
O=C(NCc1ccc(F)cc1)NC(=O)c1ccc(Cl)cc1	32*	-14	-1	1	3	15	5
c1ccc(C[C@H]2CN=C(Nc3ccccc3)N2CCCC2CCCCC2)cc1	-8	18	6	9	1	30	nt
CC(C)C[C@@H](CN1CCCC1CN1C(=S)NC[C@@H]1Cc1ccc(O)cc1)N1C[C@H](Cc2ccccc2)N(CC2CCCCCC2)C1=S (stereo partly drawn)	45*	-2	4	4	-10	-4	5
NS(=O)(=O)c1ccc(NC(=O)COC(=O)/C(=C/c2cccs2)c2cccs2)cc1	27*	-9	4	2	14	10	1
Cc1ccc(CNC(=O)COC(=O)c2cc(=O)[nH]c3ccccc23)cc1	55*	-5	-4	11	-2	9	-1
CN(C)C(=O)c1ccc(-c2ccc3c(c2)[C@@H]2[C@@H](CCN2C(=O)c2ccccn2)[C@@H](CO)N3C)cc1	nt	nt	nt	3	8	-8	nt
C[C@@H]1CCCCO[C@H](CN(C)Cc2ccccc2)[C@@H](C)CN([C@H](C)CO)C(=O)c2cc(NC(=O)c3ccccc3)ccc2O1	nt	-9	5	0	0	-14	nt
O=C(NCC[C@H]1CC[C@H](NC(=O)c2cnccn2)[C@H](CO)O1)c1ccc2c(c1)OCO2	nt	-26	-1	-2	-1	9	nt
COc1cccc(NC(=S)N2CCc3cc(OC)c(OC)cc3C2COc2ccc3c(C)cc(=O)oc3c2)c1 (stereo not drawn)	65*	nt	nt	1	nt	-7	1
CN(C)CCN(C(=O)c1ccc(Br)s1)c1nc2cc3c(cc2s1)OCCO3	19*	10	12	27	9	4	2
C[C@@H]1CCCCO[C@H](CN(C)S(=O)(=O)c2cccs2)[C@@H](C)CN([C@H](C)CO)C(=O)c2cc(NC(=O)c3ccncc3)ccc2O1	nt	-10	-4	1	-3	1	nt
CC1CC(C)CN(CCCNC(=O)Cn2ncn3cccc3c2=O)C1 (stereo not drawn)	-8	nt	nt	nt	nt	nt	nt
SMILES	dFosB act-1	RAD52 anneal inh	MLL AF4-AF9 inh	RAD54 inh	DENV2 CPE	GSIS activator	dFosB act-2
CCCn1c(SCC(=O)NCC(=O)Nc2ccc(F)c(F)c2F)nc2ccccc2c1=O	26*	-1	0	nt	9	-3	2
CCOC(=O)N1CCN(S(=O)(=O)c2ccc(C(=O)Nc3nc4ccc(F)cc4s3)cc2)CC1	57*	4	-10	nt	-3	-6	-6
O=C(Cn1nc(-c2ccc3c(c2)OCCO3)ccc1=O)Nc1ccc(-n2cnnn2)cc1	81*	-20	-4	nt	1	4	6
C[C@@H]1CN([C@@H](C)CO)C(=O)c2cc(C#CC3CCCCC3)cnc2O[C@H]1CN(C)Cc1cccnc1	nt	21	6	-7	4	23	nt
CNc1c(NS(=O)(=O)c2ccc(Br)cc2)c(=O)oc2ccccc12	99*	-10	5	13	-7	-11	0
O=Cc1cn(-c2ccccc2)nc1-c1cc2cc(O)ccc2oc1=O	25*	nt	nt	5	nt	16	3
COc1ccc2c3c([nH]c2c1)[C@@H](CO)N(C(C)=O)CC31CCN(S(=O)(=O)c2cccs2)CC1	nt	11	-4	nt	-5	13	nt
O=C(NCc1ccco1)c1ccc2c(=O)n(-c3ccccc3)c(=O)n(Cc3cccc(F)c3)c2c1	47*	-33	1	-2	5	-6	-1
Cc1cc(C)c(NC(=O)Cn2c(=O)n(Cc3ccco3)c(=O)c3ccccc32)c(C)c1	64*	nt	nt	7	nt	nt	6
CC(C)C(C)NC(=O)Cn1cnc2c(oc3ccccc32)c1=O (stereo not drawn)	-10	0	-1	0	1	5	nt
CCc1cc2ccc(C)cc2nc1SCC(=O)Nc1c[nH]c(=O)[nH]c1=O	22*	-3	-3	nt	nt	-6	6
COc1ccccc1C(=O)Nc1ccc(-c2nnn(CC(=O)NCc3ccco3)n2)cc1	42*	-2	-10	nt	0	8	7
CCNC(=O)c1c(NC(=O)C2COc3ccccc3O2)sc2c1CCCC2 (stereo not drawn)	27*	nt	nt	nt	nt	95	-2
O=C(CCn1c(=S)[nH]c2cc3c(cc2c1=O)OCO3)NCc1cccc(Cl)c1	21*	-4	-3	1	11	32	-1
CCc1ccc2nc(N(CCN(C)C)C(=O)/C=C/c3cccs3)sc2c1	3	nt	nt	11	nt	nt	nt
CCC(NC(=O)c1ccccc1NC(=O)c1ccco1)C(=O)NNC(=O)c1ccc(OC)cc1 (stereo not drawn)	32*	-28	-2	nt	-3	0	2
Cc1ccc(S(=O)(=O)N(C)C[C@H]2Oc3c(NS(=O)(=O)c4cccs4)cccc3C(=O)N([C@H](C)CO)C[C@@H]2C)cc1	nt	-10	1	-10	10	2	nt

High-throughput results (PubChem BioAssay)
